# Source: PubChem BioAssay AID1036 (National Center for Advancing Translational Sciences (NCATS), 2008)
# Results filed as inconclusive are left out. Calls of active or inactive are those of the source. Calls come from the whole dose curve.
# Assay: NSCLC 1 Cell Viability Secondary Assay for qHTS Assay for Epigenetic Modulator
# Details: NSCLC 1 cells viability, MTS absorbance, 4 days
# Source text: NIH Molecular Libraries Screening Centers Network [MLSCN] NIH Chemical Genomics Center [NCGC] MLSCN Grant: 1 X01 MH079860-01 Assay Provider: Elisabeth D. Martinez, University of Texas SW Medical Center NCGC Assay Overview: This secondary assay characterizes selected actives identified in the qHTS of the Locus Derepression (LDR) assay (PubChem AID 597). The LDR assay detects the derepression of a GFP reporter that is stably integrated in a region of the genome of murine c127i mammary cells that is presumably silenced. Compounds that cause derepression of the locus to express GFP are identified by enumerating GFP positive cells using a laser-scanning microplate cytometer. Selected LDR actives were assayed for killing of NSCLC 1, a patient-derived nonsmall cell lung carcinoma line. Known epigenetic drugs, like histone deacetylase inhibitors, can block cancer cell growth. NSCLC 1 cell viability was measured using Cell Titer 96 AQueous One (Promega), an assay which detects the ability of metabolically active cells to reduce a tetrazolium salt substrate (MTS), into a soluble formazan product that can be measured by colorimetry.
# NCGC Assay Protocol Summary NSCLC 1 cells were plated in 96-well flat bottom tissue culture dishes (Corning) and grown overnight at 37 C and 5% CO2, then treated with compounds, incubated 4 days, and assayed for viability using the Cell Titer 96 AQueous One kit (Promega) according to the manufacturer's protocol. Absorbance at 490 nm and 650 nm (reference) was measured by a Spectra Max (Molecular Devices). Data were normalized to the untreated control (100% viability). Each cell line was tested in one or two independent assays, each containing 4 or 8 replicates. For further details, see R.L. Johnson, W. Huang, A. Jadhav, C.P. Austin, J. Inglese, E.D. Martinez, A Quantitative High-Throughput Screen Identifies Potential Epigenetic Modulators of Gene Expression, Analytical Biochemistry (2007), doi: 10.1016/j.ab.2007.12.028
SMILES,Potency,outcome
CC(/C=C/C(=O)NO)=C\[C@@H](C)C(=O)c1ccc(N(C)C)cc1,100 nM (active),
CN1C(=S)SC(c2ccccc2)N(C)C1c1ccccc1 (configuration not stated),,inactive
CC(C)C(=O)NC(c1ccco1)c1cc([N+](=O)[O-])c2cccnc2c1O (configuration not stated),8000 nM (active),
CC(C)C(=O)NC(c1ccco1)c1ccc2cccnc2c1O (configuration not stated),1000 nM (active),
CC(C)C(=O)NC(c1ccc(N(C)C)cc1)c1ccc2cccnc2c1O (configuration not stated),300 nM (active),
O=C(CSc1cccc2cccnc12)NCc1ccccc1,,inactive
O=Nc1ccc(O)c2ncccc12,4000 nM (active),
